Compound activity: PubChem, several laboratories
An excerpt weighted towards active compounds, which were near 2.8% of everything screened.
TROY NFkB inh – blocks TROY-dependent signaling in reporter cells. Q293 LMP1-TROYcd NF-kB luciferase reporter, 4 h. inhibition, % at 10 µM. 360,000 tested, 0.98% active. AID 1347056;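 active = compounds whose plate-normalised and pattern-corrected inhibition of the luciferase reporter signal at the single screening dose is 50% or more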
PAX8 reporter – PAX8 transcriptional activity inhibition | RMG-I TPO-luciferase reporter, SteadyGlo, 24 h | inhibition, % at 12.6 µM | 360,000 tested, 1.2% active | AID 652154;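 active = mean replicate inhibition at least 60% with every replicate also reaching 60%; inconclusive = only one of the two criteria is met; inactive = mean below 60% and not all replicates reaching 60%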;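 note: luciferase light reporting Pax8 driven TPO promoter activity; plate controls were median of neutral control wells for no effect and mitoxantrone controls for full effect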
TWEAK-Fn14 inh – inhibitors of TWEAK-Fn14 interaction signaling. 360,000 tested, 2% active. TWEAK-stimulated Fn14 reporter cells, luciferase luminescence, 8 h. inhibition, % at 10 µM; in the data active = inhibition above about 50%
EWS-Fli block – blocks EWS/Fli oncoprotein-driven transcription; inhibition, % at 12.6 µM; A673 NR0B1-luciferase reporter, viability-normalised; AID 651661; 350,000 tested, 0.67% active;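 active = mean inhibition of at least 50% after viability correction, with every replicate also passing that limit; inconclusive = mean reaches 50% but only one of two replicates passes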;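 note: firefly luciferase signal divided by Alamar Blue viability fluorescence both relative to DMSO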
LGR2 antag – inhibitors of bursicon-induced Drosophila LGR2 receptor cAMP signaling. HEK293 LGR2, CRE-luciferase, bursicon-stimulated, 4 h. inhibition, % at 9.99 µM. 380,000 tested, 0.35% active. AID 720647;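 active = drop in luminescence signal, shown as inhibition above about 50% in the replicate tests, limit read from the data, passing the limit was not always enough; inconclusive = probably only some replicates passing the limit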;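 note: agonist challenge used bursicon conditioned medium at about half maximal strength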
An asterisk follows results filed as active; u = inconclusive; x = not tested or not shown.

SMILES	TROY NFkB inh	PAX8 reporter	TWEAK-Fn14 inh	EWS-Fli block	LGR2 antag
Cc1noc(C)c1NC(=O)N[C@H]1CC[C@@H](CCNC(=O)C2CCCCC2)O[C@H]1CO	x	6.2	x	-5.3	-19.0
Cc1cc(C(=O)COC(=O)c2cccn2C)c(C)n1Cc1ccco1	75.7*	17.9	74.2*	28.9	52.9*
O=C(C[C@H]1CC[C@@H]2[C@H](COC[C@@H](O)CN2Cc2cccc(C(F)(F)F)c2)O1)NCCc1ccccc1	x	8.7	x	-5.2	-7.5
Cc1ccccc1NC(=S)N(Cc1ccccc1)Cc1cccnc1	-4.8	-6.1	-3.2	5.6	-2.6
COc1ccc(C(=O)Nc2ccccc2C(N)=O)cc1	-45.1	x	-15.6	x	-14.2
CC(C)N(CC(=O)Nc1ccc(Cl)cc1C(F)(F)F)C(=O)CCl	-5.4	91.8*	63.5*	34.1	3.5
O=[N+]([O-])c1ccc(Nc2ccc(N3CCOCC3)cc2)c([N+](=O)[O-])c1	9.7	90.3*	-12.1	10.7	9.1
COc1cc(-c2cnc3c(NC=O)cc(-c4ccsc4)cn23)cc(OC)c1OC	16.0	x	17.8	56.0*	-21.1
CC12CCC(=O)C=C1CCC1C2CCC2(C)C(c3csc(N)n3)CCC12 (stereo not given)	50.8*	29.8	57.3*	7.9	8.2
COc1cc2c(cc1OC)C(=O)N1[C@H]3c4cc(C)ccc4OC[C@@H]3[C@H](c3ccccc3)[C@]1(C)C(=O)N2	19.4	-5.2	7.8	58.3*	12.2
COCC(=O)Nc1ccc2c(c1)C(=O)N(C)C[C@@H](OC)[C@H](C)CN(C(=O)c1ccccc1F)[C@@H](C)CO2	x	-1.3	x	-10.0	0.7
CC1(C)C[C@H]2C3=CCC4[C@@]5(C)CC[C@H](O[C@@H]6O[C@H](C(=O)O)[C@@H](O)[C@H](O)[C@H]6O)[C@@](C)(CO)C5CC[C@@]4(C)[C@]3(C)C[C@H](O)[C@@]2(CO)[C@@H](O)[C@@H]1O (stereo not given in full)	56.8*	-15.5	4.5	-4.5	-4.5
COC(=O)c1cnc(Oc2ccc(NC(=O)NC(=O)c3c(OC)cccc3OC)cc2)cc1C(F)(F)F	17.6	72.8*	-12.9	52.0*	4.2
Cc1cc(N(C)C)ccc1N=Nc1ccc(N)cc1	-56.0	-97.6	28.3	-6.0	-63.2
COc1cccc(-c2cnc3c(NC=O)cc(-c4ccc(O)c(OC)c4)cn23)c1	9.9	-5.9	-5.1	0.5	-26.4
C[C@H](CO)N1C[C@H](C)[C@@H](CN(C)C)Oc2ccc(NC(=O)CCCCCC(=O)Nc3ccccc3N)cc2C1=O	x	-11.1	x	5.3	10.1
Cc1ccc(C(=O)Nc2ccc3c(c2)CCC3)cc1	38.9	9.9	71.3*	58.9*	u
CC(C)CC#Cc1cnc2c(c1)C(=O)N([C@H](C)CO)C[C@@H](C)[C@@H](CN(C)Cc1cncnc1)O2	x	x	x	3.5	4.6
CCOc1ccc(N2CC(C(=O)Nc3ccc4c(c3)OCO4)CC2=O)cc1 (stereo not given)	-12.8	3.7	17.3	3.4	-0.2
O=C(CSc1nc2ccccc2o1)Nc1nc2ccc(Br)cc2s1	5.1	x	-28.9	x	x
CCCCn1c(-c2ccncc2)nc2c1c(=O)[nH]c(=O)n2CC(C)C	x	x	76.4*	x	-3.1
COc1cccc(/C=C2/CCC(CN(C)C)C2=O)c1 (stereo not given)	9.8	-3.1	85.7*	19.2	x
O=C(O)C1CC=CCC1C(=O)Nc1ccc(F)c(F)c1 (stereo not given)	-4.6	x	-1.1	x	x
O=C(NCCC1=CCCCC1)c1ccc([N+](=O)[O-])cc1	-24.6	-92.6	18.1	x	-10.1
Cc1ccc(S(=O)(=O)Nc2ccc3c(c2)C(=O)N([C@H](C)CO)C[C@@H](C)[C@H](CN(C)C(=O)Nc2ccccc2)OCCCC[C@@H](C)O3)cc1	x	31.4	x	4.4	16.0
SMILES	TROY NFkB inh	PAX8 reporter	TWEAK-Fn14 inh	EWS-Fli block	LGR2 antag
CC(=O)OC1CCC2(C)C(CCC3C4CC=C(C(C)=O)C4(C)OC(=O)CC32)C1 (stereo not given)	42.7	100.5*	102.1*	15.2	106.6*
CCCC(=O)NC(c1ccc(C(C)C)cc1)c1ccc2cccnc2c1O (stereo not given)	33.7	95.3*	29.2	44.6	22.5
O=C(Nc1ccc2c(c1)OCO2)c1ccncc1	-23.1	x	-4.1	x	x
Cc1cccc(-c2ccc([C@H]3[C@@H](CO)N4CCCCN(C(=O)c5ccc6c(c5)OCO6)C[C@H]34)cc2)c1	x	1.7	x	26.6	17.8
O=C(Nc1ccc(-c2nc3ccccc3[nH]2)cc1)C1CCCO1 (stereo not given)	32.8	x	73.2*	17.9	u
Oc1cccc(-c2nc3c4c(ncn3n2)-c2ccccc2CC42CCCC2)c1	41.4	x	71.4*	13.5	u
COc1ccc2c3c(n(C)c2c1)[C@H](CO)N(C(=O)Nc1ccc(F)cc1)CC31CCN(C(=O)NC2CCCC2)CC1	x	x	x	6.0	-1.4
COc1ccc2c3c(n(C)c2c1)[C@@H](CO)N(Cc1ccncc1)CC31CCN(C(=O)C2CCCCC2)CC1	x	-8.1	x	1.2	9.9
O=C(c1ccccc1Cl)N(C(=O)c1ccccc1Cl)c1nccc(-c2cccs2)n1	66.8*	-18.1	77.0*	x	x
CCOC(=O)c1cccc(Nc2nc(-c3cccnc3)nc3ccccc23)c1	37.2	x	68.9*	x	x
Cc1cc([N+](=O)[O-])ccc1NC(=O)/C=C/c1cccs1	-56.2	-158.5	-8.3	x	-34.8
NC(=O)c1c(-c2ccc(Cl)cc2Cl)csc1NC(=O)Cc1ccccc1	19.8	-9.3	76.1*	6.1	9.7
Cc1ccc2nc(-c3ccc(NC(=O)CSc4nc(N)cc(=O)[nH]4)cc3)sc2c1	-18.7	-164.0	-7.4	-35.3	-36.2
O=C(Nc1nc(-c2ccc(S(=O)(=O)N3CCCCCC3)cc2)cs1)c1ccccc1	45.3	12.8	69.7*	x	x
CCOc1ccc(NC(=O)Nc2cc(OCC(F)(F)F)cc(OCC(F)(F)F)c2)cc1	33.7	87.2*	41.2	16.9	23.8
C[C@H](CO)N1C[C@H](C)[C@H](CN(C)S(=O)(=O)c2cccs2)OCCCC[C@H](C)Oc2ccc(NC(=O)c3ccncc3)cc2C1=O	x	-6.0	x	-1.2	15.0
C[C@@H]1CCCCO[C@@H](CN(C)C(=O)c2ccccc2)[C@H](C)CN([C@@H](C)CO)C(=O)c2cc(NC(=O)Nc3ccc(C(F)(F)F)cc3)ccc2O1	x	49.0	x	10.9	13.6
COC(=O)c1c(C)oc2ccc(N(C(=O)c3ccncc3)S(=O)(=O)c3ccc(C)cc3C)cc12	65.6*	36.8	79.6*	x	15.4
C[C@H]1CN([C@@H](C)CO)C(=O)c2cc(C#CC(C)(C)O)cnc2O[C@@H]1CN(C)Cc1ccccn1	x	-23.5	x	-1.5	-5.2
CNC[C@H](CC1CCCCC1)NC[C@H](Cc1ccccc1)NCCC12CC3CC(CC(C3)C1)C2	41.7	77.3*	-42.7	26.5	101.3*
COc1cc2sc(NC(=O)c3ccco3)nc2cc1Cl	-71.5	-181.2	-14.6	-103.9	-35.7
C[C@H](CO)N1C[C@H](C)[C@@H](CN(C)S(=O)(=O)c2cn(C)cn2)Oc2ccc(NS(=O)(=O)c3ccc(Cl)cc3)cc2CC1=O	x	x	x	-5.8	32.9
CN(C)S(=O)(=O)Oc1cccc(C(=O)Nc2ccc(Cl)c(Cl)c2)c1	46.5	x	79.5*	x	x
CCC(=O)NC(c1ccc(C)cc1)c1ccc2cccnc2c1O (stereo not given)	21.7	91.5*	20.6	31.7	34.0
O=C(Nc1ccc(N2CCOCC2)cc1N1CCOCC1)c1ccc([N+](=O)[O-])cc1	-2.0	x	-8.6	x	x
